Source: the supplement of paper PMC4466140

B1: unnamed (peptide)
chain: PIVPSSPAPPLPLSG

molecular target: AgAbp1; experiment: SPOT peptide array binding signal intensity (averaged, normalized) (arbitrary units (background-subtracted, floor 0; scale differs between SH3 domains)); higher = stronger binding of the SH3 domain to the peptide
How it was run: (§1)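 To measure binding, SH3 domains from four yeast species were fused to GST, expressed in E. coli BL21(DE3) and purified on glutathione Sepharose. Each domain was incubated at 10 μg/ml overnight at 4°C on cellulose membranes with synthetic 15-mer peptides whose cysteines were replaced by serines. Anti-GST antibody, an HRP anti-mouse secondary and luminol were used for detection, and images were quantified with Genespotter. Reported binding signal is normalized, background-subtracted spot intensity averaged over replicates, in arbitrary units that differ between domains.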

Binder | SPOT peptide array binding signal intensity
B1 | ≤ 0

molecular target: AgBbc1; experiment: as above
How it was run: as §1

Binder | SPOT peptide array binding signal intensity
B1 | ≤ 0

molecular target: AgBem1-D1; experiment: as above
How it was run: as §1

Binder | SPOT peptide array binding signal intensity
B1 | ≤ 0

molecular target: AgBzz1-D1; experiment: as above
How it was run: as §1

Binder | SPOT peptide array binding signal intensity
B1 | ≤ 0

molecular target: AgBzz1-D2; experiment: as above
How it was run: as §1

Binder | SPOT peptide array binding signal intensity
B1 | ≤ 0

molecular target: AgCyk3; experiment: as above
How it was run: as §1

Binder | SPOT peptide array binding signal intensity
B1 | ≤ 0

molecular target: AgFus1; experiment: as above
How it was run: as §1

Binder | SPOT peptide array binding signal intensity
B1 | ≤ 0

molecular target: AgHof1; experiment: as above
How it was run: as §1

Binder | SPOT peptide array binding signal intensity
B1 | ≤ 0

molecular target: AgHse1; experiment: as above
How it was run: as §1

Binder | SPOT peptide array binding signal intensity
B1 | 13.5

molecular target: AgLsb1; experiment: as above
How it was run: as §1

Binder | SPOT peptide array binding signal intensity
B1 | ≤ 0

molecular target: AgLsb4; experiment: as above
How it was run: as §1

Binder | SPOT peptide array binding signal intensity
B1 | ≤ 0

molecular target: AgMyo5; experiment: as above
How it was run: as §1

Binder | SPOT peptide array binding signal intensity
B1 | 3230

molecular target: AgNbp2; experiment: as above
How it was run: as §1

Binder | SPOT peptide array binding signal intensity
B1 | ≤ 0

molecular target: AgRvs167; experiment: as above
How it was run: as §1

Binder | SPOT peptide array binding signal intensity
B1 | ≤ 0

molecular target: AgSho1; experiment: as above
How it was run: as §1

Binder | SPOT peptide array binding signal intensity
B1 | ≤ 0

molecular target: AgSla1-D1-D2; experiment: as above
How it was run: as §1

Binder | SPOT peptide array binding signal intensity
B1 | 7

molecular target: AgSla1-D3; experiment: as above
How it was run: as §1

Binder | SPOT peptide array binding signal intensity
B1 | ≤ 0

molecular target: CaAbp1-D1; experiment: as above
How it was run: as §1

Binder | SPOT peptide array binding signal intensity
B1 | ≤ 0

molecular target: CaAbp1-D2; experiment: as above
How it was run: as §1

Binder | SPOT peptide array binding signal intensity
B1 | ≤ 0

molecular target: CaBbc1; experiment: as above
How it was run: as §1

Binder | SPOT peptide array binding signal intensity
B1 | ≤ 0

molecular target: CaBem1-D1; experiment: as above
How it was run: as §1

Binder | SPOT peptide array binding signal intensity
B1 | ≤ 0

molecular target: CaBzz1-D1; experiment: as above
How it was run: as §1

Binder | SPOT peptide array binding signal intensity
B1 | 19

molecular target: CaBzz1-D2; experiment: as above
How it was run: as §1

Binder | SPOT peptide array binding signal intensity
B1 | 11.2

molecular target: CaCyk3; experiment: as above
How it was run: as §1

Binder | SPOT peptide array binding signal intensity
B1 | ≤ 0

molecular target: CaFus1; experiment: as above
How it was run: as §1

Binder | SPOT peptide array binding signal intensity
B1 | 14.5

molecular target: CaHof1; experiment: as above
How it was run: as §1

Binder | SPOT peptide array binding signal intensity
B1 | ≤ 0

molecular target: CaHse1; experiment: as above
How it was run: as §1

Binder | SPOT peptide array binding signal intensity
B1 | ≤ 0

molecular target: CaLsb1; experiment: as above
How it was run: as §1

Binder | SPOT peptide array binding signal intensity
B1 | ≤ 0

molecular target: CaLsb4; experiment: as above
How it was run: as §1

Binder | SPOT peptide array binding signal intensity
B1 | ≤ 0

molecular target: CaMyo5; experiment: as above
How it was run: as §1

Binder | SPOT peptide array binding signal intensity
B1 | 611

molecular target: CaNbp2; experiment: as above
How it was run: as §1

Binder | SPOT peptide array binding signal intensity
B1 | 4.5

molecular target: CaRvs167; experiment: as above
How it was run: as §1

Binder | SPOT peptide array binding signal intensity
B1 | ≤ 0

molecular target: CaRvs167-3; experiment: as above
How it was run: as §1

Binder | SPOT peptide array binding signal intensity
B1 | 1

molecular target: CaSho1; experiment: as above
How it was run: as §1

Binder | SPOT peptide array binding signal intensity
B1 | ≤ 0

molecular target: CaSla1-D1-D2; experiment: as above
How it was run: as §1

Binder | SPOT peptide array binding signal intensity
B1 | 0.5

molecular target: CaSla1-D3; experiment: as above
How it was run: as §1

Binder | SPOT peptide array binding signal intensity
B1 | ≤ 0

molecular target: ScAbp1; experiment: as above
How it was run: as §1

Binder | SPOT peptide array binding signal intensity
B1 | ≤ 0

molecular target: ScBbc1; experiment: as above
How it was run: as §1

Binder | SPOT peptide array binding signal intensity
B1 | ≤ 0

molecular target: ScBem1-D1; experiment: as above
How it was run: as §1

Binder | SPOT peptide array binding signal intensity
B1 | ≤ 0

molecular target: ScBzz1-D1; experiment: as above
How it was run: as §1

Binder | SPOT peptide array binding signal intensity
B1 | 7.5

molecular target: ScBzz1-D2; experiment: as above
How it was run: as §1

Binder | SPOT peptide array binding signal intensity
B1 | 1.5

molecular target: ScCyk3; experiment: as above
How it was run: as §1

Binder | SPOT peptide array binding signal intensity
B1 | ≤ 0

molecular target: ScFus1; experiment: as above
How it was run: as §1

Binder | SPOT peptide array binding signal intensity
B1 | ≤ 0

molecular target: ScHof1; experiment: as above
How it was run: as §1

Binder | SPOT peptide array binding signal intensity
B1 | ≤ 0

molecular target: ScHse1; experiment: as above
How it was run: as §1

Binder | SPOT peptide array binding signal intensity
B1 | ≤ 0

molecular target: ScLsb1; experiment: as above
How it was run: as §1

Binder | SPOT peptide array binding signal intensity
B1 | ≤ 0

molecular target: ScLsb2; experiment: as above
How it was run: as §1

Binder | SPOT peptide array binding signal intensity
B1 | ≤ 0

molecular target: ScLsb3; experiment: as above
How it was run: as §1

Binder | SPOT peptide array binding signal intensity
B1 | ≤ 0

molecular target: ScLsb4; experiment: as above
How it was run: as §1

Binder | SPOT peptide array binding signal intensity
B1 | ≤ 0

molecular target: ScMyo3; experiment: as above
How it was run: as §1

Binder | SPOT peptide array binding signal intensity
B1 | 2720

molecular target: ScMyo5; experiment: as above
How it was run: as §1

Binder | SPOT peptide array binding signal intensity
B1 | 3220

molecular target: ScNbp2; experiment: as above
How it was run: as §1

Binder | SPOT peptide array binding signal intensity
B1 | ≤ 0

molecular target: ScPex13; experiment: as above
How it was run: as §1

Binder | SPOT peptide array binding signal intensity
B1 | ≤ 0

molecular target: ScRvs167; experiment: as above
How it was run: as §1

Binder | SPOT peptide array binding signal intensity
B1 | ≤ 0

molecular target: ScSho1; experiment: as above
How it was run: as §1

Binder | SPOT peptide array binding signal intensity
B1 | ≤ 0

molecular target: ScSla1-D1-D2; experiment: as above
How it was run: as §1

Binder | SPOT peptide array binding signal intensity
B1 | 1

molecular target: ScSla1-D3; experiment: as above
How it was run: as §1

Binder | SPOT peptide array binding signal intensity
B1 | 7.5

molecular target: SpAbp1-D1; experiment: as above
How it was run: as §1

Binder | SPOT peptide array binding signal intensity
B1 | ≤ 0

molecular target: SpBbc1; experiment: as above
How it was run: as §1

Binder | SPOT peptide array binding signal intensity
B1 | 6

molecular target: SpBzz1-D1; experiment: as above
How it was run: as §1

Binder | SPOT peptide array binding signal intensity
B1 | 52.5

molecular target: SpBzz1-D2; experiment: as above
How it was run: as §1

Binder | SPOT peptide array binding signal intensity
B1 | 1.5

molecular target: SpCyk3; experiment: as above
How it was run: as §1

Binder | SPOT peptide array binding signal intensity
B1 | ≤ 0

molecular target: SpHof1; experiment: as above
How it was run: as §1

Binder | SPOT peptide array binding signal intensity
B1 | ≤ 0

molecular target: SpHof1-2; experiment: as above
How it was run: as §1

Binder | SPOT peptide array binding signal intensity
B1 | ≤ 0

molecular target: SpHof1-3; experiment: as above
How it was run: as §1

Binder | SPOT peptide array binding signal intensity
B1 | ≤ 0

molecular target: SpHse1; experiment: as above
How it was run: as §1

Binder | SPOT peptide array binding signal intensity
B1 | 7

molecular target: SpLsb1; experiment: as above
How it was run: as §1

Binder | SPOT peptide array binding signal intensity
B1 | ≤ 0

molecular target: SpLsb4; experiment: as above
How it was run: as §1

Binder | SPOT peptide array binding signal intensity
B1 | ≤ 0

molecular target: SpMyo1; experiment: as above
How it was run: as §1

Binder | SPOT peptide array binding signal intensity
B1 | 1220

molecular target: SpNbp2; experiment: as above
How it was run: as §1

Binder | SPOT peptide array binding signal intensity
B1 | ≤ 0

molecular target: SpPex13; experiment: as above
How it was run: as §1

Binder | SPOT peptide array binding signal intensity
B1 | 1

molecular target: SpRvs167; experiment: as above
How it was run: as §1

Binder | SPOT peptide array binding signal intensity
B1 | 3.5

molecular target: SpSla1-D1-D2; experiment: as above
How it was run: as §1

Binder | SPOT peptide array binding signal intensity
B1 | ≤ 0

molecular target: SpSla1-D3; experiment: as above
How it was run: as §1

Binder | SPOT peptide array binding signal intensity
B1 | ≤ 0
